In general, inhibition refers to the change of the read-out against control, counted positive when it falls. The term viability denotes a read-out of living cells in per cent, often relative to untreated cells.

These results are taken from PubChem BioAssay.

Experiment [1] can be described thus: stimulators of nuclear beta-catenin in C2C12, primary screen, imaging, WNT3A-conditioned medium, mouse C2C12, NPC library (AID 1117326; in the data active = nuclear beta-catenin stimulation mostly above about 4.2%, no sharp cut-off; inactive = mostly below about 10%). The conditions noted are these: stronger effect = higher value.
A short description of experiment [2]: stimulators of insulin release from INS-1E, primary screen, cell-based, 5 mM glucose, NPC library (AID 1117329;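 active = compound raises insulin release from rat beta cells at 5 mM glucose, no numeric limit stated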). Conditions: rat INS-1E insulin secretion, at 10 µM, stronger effect = higher value.
Experiment [3] is described as follows: growth inhibition of GSK3B-pretreated HCT116 cells – cell-based, CellTiter-Glo, 0.2 to 20 µM (AID 1117336;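 active = compounds lowering colon cancer cell viability after pretreatment blocking the GSK3B kinase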). The conditions noted are these: HCT116 viability after GSK3B inhibitor, at 20 µM, stronger effect = higher value.
A short description of experiment [4]: inhibition of endothelial tube formation, primary screen, imaging, VEGF stimulated, CD31 staining, tube area, NPC library (AID 1117340;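 active = compound that reduces growth-factor-driven endothelial tube area in a mixed cell culture, no cutoff stated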). The conditions noted are these: VEGF-stimulated ADSC/ECFC co-culture, at 10 µM, stronger effect = higher value.
Experiment [5] in a line: glucagon-like peptide 1 release enhancers, primary assay, NCI-H716 cell line, NPC library (AID 1117341;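 active = compound raises GLP1 secretion from the human gut endocrine cells, with no numeric limit stated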). Conditions: NCI-H716 cells, at 10 µM, stronger effect = higher value.
Experiment [6] can be described thus: HCT116 colon cancer cell growth inhibition, primary screen, CellTiter-Glo luminescence, NPC library (AID 1117342;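 active = compounds that lower survival of HCT116 colon cancer cells in the luminescence readout, no numeric limit stated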). Conditions: at 20 µM (top of the series).
Experiment [7] can be described thus: CellTiter-Glo luminescent readout of SW480 viability loss, NPC library primary (AID 1117343;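 active = compounds that lower viability of the colon cancer cells in the luminescence readout, with no numeric limit stated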). The conditions noted are these: CellTiter-Glo luminescence; at 20 µM (top of the series). On the technique in general: Cellular ATP, detected with luciferase, serves as a proxy for viable cell number.
Experiment [8] is described as follows: decreased DLD-1 cellular survival, CellTiter-Glo luminescent readout, NPC compound collection, primary HTS (AID 1117346;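 active = compounds that lower survival of DLD-1 colon cancer cells in the luminescence readout, no cutoff given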). Conditions: DLD-1 viability, CellTiter-Glo luminescence; at 20 µM (top of the series).
The target in experiment [9] is 6-phosphogluconate dehydrogenase, decarboxylating (Homo sapiens) (UniProt P52209). The experiment in a line: 6PGD enzyme inhibitors, primary screen, biochemical, human, recombinant enzyme, NADPH absorbance (AID 1159550;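 active = at least 20% inhibition of 6-phosphogluconate dehydrogenase activity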). The conditions noted are these: recombinant 6PGD, NADPH absorbance 341 nm; at 10 µM; stronger effect = higher value.
Chain of 6-phosphogluconate dehydrogenase, decarboxylating (Homo sapiens) (P52209 whole entry, looked up): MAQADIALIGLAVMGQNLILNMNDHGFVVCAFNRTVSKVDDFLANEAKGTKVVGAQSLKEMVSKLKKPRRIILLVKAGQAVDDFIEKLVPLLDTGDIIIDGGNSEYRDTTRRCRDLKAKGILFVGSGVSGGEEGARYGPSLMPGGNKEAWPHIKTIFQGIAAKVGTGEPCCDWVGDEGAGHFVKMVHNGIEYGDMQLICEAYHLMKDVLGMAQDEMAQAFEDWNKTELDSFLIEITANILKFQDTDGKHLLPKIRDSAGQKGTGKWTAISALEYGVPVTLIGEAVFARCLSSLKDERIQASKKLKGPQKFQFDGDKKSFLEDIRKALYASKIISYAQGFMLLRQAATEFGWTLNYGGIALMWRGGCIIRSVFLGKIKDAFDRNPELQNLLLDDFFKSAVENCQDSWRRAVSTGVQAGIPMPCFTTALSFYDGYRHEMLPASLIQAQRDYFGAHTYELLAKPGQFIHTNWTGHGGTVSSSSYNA
Experiment [10] in a line: differential killing of epithelial or mesenchymal cells, primary screen, imaging, PC-3E GFP, TEM4-18 mCherry, co-culture (AID 1345086;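 active = compounds killing one labelled cell type while sparing the other, by normalised counts and ratio limits, not self-fluorescent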;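 as to all read-outs here: cells exposed to compound for 72 h before imaging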;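 as to red/green cell ratio (normalised): normalised mesenchymal count divided by normalised epithelial count so high means epithelial killing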). The conditions noted are these: imaging cell counts, at 1 µM; for red/green cell ratio (normalised): actives lie on both sides.
Experiment [11] deals with Aerobactin synthetase IucA (Klebsiella pneumoniae hvKP1). The experiment can be described thus: Biochemical IucA enzyme inhibition primary screen of the Spectrum library (AID 1346200; call rule not given here;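 also: 100% = wells without compound and 0% = wells lacking enzyme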). Conditions: malachite green pyrophosphate, A620, at 8 µM, stronger effect = lower value.
The nature of experiment [12]: survival rescue of mitochondrial mutant cells in low glucose, primary screen, MELAS cybrids, Rieske KO mouse fibroblasts, CellTiter-Glo (AID 1508586;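 active = mean z-score across replicates of 1.96 or higher in either the MELAS or the Rieske mutant cell line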;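 also: z relative to plate mean and SD of compound and empty wells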).
Experiment [13] deals with NAD(+) hydrolase SARM1 (Homo sapiens) (UniProt Q6SZW1). The experiment in a line: SARM1 TIR NADase inhibitors, cell lysate, NAD-Glo luminescence (AID 1508614;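 active = compound whose remaining NAD level is above about 45 nM, limit read from the data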;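 also: higher remaining NAD means stronger inhibition of SARM1 NADase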). The conditions noted are these: SAM-TIR HEK293T lysate NADase, at 1 µM, stronger effect = higher value.
Chain of NAD(+) hydrolase SARM1 (Homo sapiens) (Q6SZW1 whole entry, looked up, the tested form may be a part): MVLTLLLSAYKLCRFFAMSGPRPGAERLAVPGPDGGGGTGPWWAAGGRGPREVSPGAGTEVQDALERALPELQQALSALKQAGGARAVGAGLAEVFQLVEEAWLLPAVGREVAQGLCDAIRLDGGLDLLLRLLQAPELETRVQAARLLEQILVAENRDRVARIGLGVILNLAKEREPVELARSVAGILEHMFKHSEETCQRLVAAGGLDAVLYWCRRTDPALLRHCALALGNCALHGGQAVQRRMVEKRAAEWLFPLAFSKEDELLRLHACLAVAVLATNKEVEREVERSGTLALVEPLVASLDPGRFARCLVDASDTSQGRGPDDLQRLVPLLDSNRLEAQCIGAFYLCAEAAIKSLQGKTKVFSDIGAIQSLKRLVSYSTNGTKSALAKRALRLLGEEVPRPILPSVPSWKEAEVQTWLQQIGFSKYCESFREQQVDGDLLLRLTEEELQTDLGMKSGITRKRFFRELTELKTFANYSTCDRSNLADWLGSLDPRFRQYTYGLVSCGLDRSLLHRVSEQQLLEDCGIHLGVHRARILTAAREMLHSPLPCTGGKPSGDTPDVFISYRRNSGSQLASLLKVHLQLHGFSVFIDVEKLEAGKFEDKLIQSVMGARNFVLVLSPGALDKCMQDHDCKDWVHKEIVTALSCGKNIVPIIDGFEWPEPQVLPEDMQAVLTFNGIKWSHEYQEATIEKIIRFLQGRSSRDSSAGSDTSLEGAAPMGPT
Experiment [14] has as its target Mitogen-activated protein kinase 7 (Homo sapiens) (UniProt Q13164). The experiment in a line: ERK5 transactivation activators in reporter cells, primary screen, cell-based, HTS (AID 1508626;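 active = luciferase signal above three times the same-plate solvent-only control wells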;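 also: luciferase driven by Gal4-ERK5 fusion binding five Gal4 sites before minimal TATA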). The conditions noted are these: HeLa Gal4-ERK5 transactivation, 18 h, at 5 µM, stronger effect = higher value.
Experiment [15] is described as follows: viability rescue of complex I mutant cybrids, primary screen, cell-based, galactose medium, ATP luminescence (AID 1645843).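 Also: positive z means more ATP and so rescue of galactose-driven cybrid death.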 Conditions: complex I mutant cybrid cells, 72 h, stronger effect = higher value.
The nature of experiment [16]: liver-stage malaria parasite growth inhibition, primary screen, cell-based, HepG2, luciferase luminescence, HepG2 viability (AID 624349; in the data active = parasite load remaining mostly below about 12%, no sharp cut-off; inactive = mostly above about 10%;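 also: 100% = mean of DMSO negative control wells on the same plate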). The conditions noted are these: P. berghei liver stage in HepG2, luciferase luminescence, concentration not given here; parasite load remaining: stronger effect = lower value; viability: measured here: HepG2 viability without parasites.
Experiment [17] is described as follows: sensitizers of A549 cells to miR-34 induction, primary screen, imaging, A549 dox-inducible miR-34, nuclei and caspase counts (AID 1347080;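 active = compounds whose cell count with miR-34 switched on is under 0.7 times the count with it off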). Conditions: A549 miR-34 inducible, Hoechst nuclei count, 48 h.
Experiment [18] can be described thus: suppressors of polyQ aggregation in yeast, 75Q-TubU reporter (AID 1593). The conditions noted are these: Yeast 75Q polyglutamine aggregation reporter.
Experiment [19] can be described thus: inhibitors of mitochondrial cytochrome c release, biochemical, purified mitochondria (AID 1603).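 Also: mouse liver mitochondria challenged with calcium chloride; signal normalized to the plate average as 100%.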 The conditions noted are these: stronger effect = lower value.
Experiment [20] is described as follows: inhibitors of polyQ protein aggregation (AID 1604). Conditions: polyglutamine-induced protein aggregation inhibition assay; stronger effect = higher value; tested at 2.5 µM.
Setting [21] is: measured here: epithelial PC-3E GFP cell survival.
[22] abbreviates: measured here: mesenchymal TEM4-18 mCherry cell survival.
Setting [23] is: MELAS cybrid survival, CellTiter-Glo 48 h, stronger effect = higher value.
Setting [24] is: Rieske KO mouse fibroblast survival, CellTiter-Glo 72 h.
The mark [25] stands for this setting: measured here: relative caspase fold change +Dox/-Dox.
Where [26] appears, read: measured here: total cells with miR-34 induction, stronger effect = lower value.
Where [27] appears, read: measured here: total cells without miR-34 induction.

Where “and” joins values, the source holds several entries; their conditions need not be identical. Equal entries are not always repeated. Calls of active or inactive are those of the source.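 The calls were made as follows, unless noted: active = z-score of at least 1.8 in each of two replicates, scored against plate mean and spread of sample wells; inactive = the rest.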

Chain of Mitogen-activated protein kinase 7 (Homo sapiens) (Q13164 whole entry, looked up, the tested form may be a part): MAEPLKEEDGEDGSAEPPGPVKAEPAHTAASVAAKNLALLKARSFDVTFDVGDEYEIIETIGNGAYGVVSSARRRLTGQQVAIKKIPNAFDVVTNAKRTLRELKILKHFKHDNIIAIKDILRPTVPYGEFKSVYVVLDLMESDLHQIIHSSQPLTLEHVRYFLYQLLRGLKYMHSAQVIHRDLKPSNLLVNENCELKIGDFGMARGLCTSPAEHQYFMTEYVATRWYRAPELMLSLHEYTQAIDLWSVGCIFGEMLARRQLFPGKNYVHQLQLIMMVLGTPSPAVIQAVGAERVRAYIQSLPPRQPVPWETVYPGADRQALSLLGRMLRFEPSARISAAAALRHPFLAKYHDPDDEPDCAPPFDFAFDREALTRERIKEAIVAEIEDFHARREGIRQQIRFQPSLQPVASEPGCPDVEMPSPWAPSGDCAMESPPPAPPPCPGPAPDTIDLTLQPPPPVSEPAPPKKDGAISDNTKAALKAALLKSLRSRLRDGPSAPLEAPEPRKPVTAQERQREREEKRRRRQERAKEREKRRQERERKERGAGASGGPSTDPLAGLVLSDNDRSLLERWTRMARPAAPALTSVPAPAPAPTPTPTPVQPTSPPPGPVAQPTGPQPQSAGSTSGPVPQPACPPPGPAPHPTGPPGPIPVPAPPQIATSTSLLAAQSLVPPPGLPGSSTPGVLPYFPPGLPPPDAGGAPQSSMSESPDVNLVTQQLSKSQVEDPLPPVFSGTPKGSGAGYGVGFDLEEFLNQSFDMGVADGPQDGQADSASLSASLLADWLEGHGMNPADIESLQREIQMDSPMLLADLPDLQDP

Consider `O=c1[nH]c2ccccc2n1CCCN1CCC(n2c(=O)[nH]c3cc(Cl)ccc32)CC1`, for which the nuclear beta-catenin stimulation in [1] (at 10 µM) is 3.1% (inactive); in experiment [1] (stimulation, at 2 µM), 0.9%. The insulin secretion stimulation in experiment [2] was 41.9% (active). The viability decrease in experiment [3] is -17.1% (inactive). In experiment [4], the tube area decrease was 12.9% (inactive). In experiment [5], the GLP1 secretion stimulation is 6.8% (inactive). Also, the inhibition of viability in [6] is 13.1% (inactive). In addition, the values for the viability decrease (inhibition) in experiment [7] and in [8] were 13.8% (inactive) and 15.8% (inactive), respectively. In addition, the inhibition in [9] is 2.55% (inactive). In experiment [10], the red/green cell ratio (normalised) is 1.2 (inactive). Besides, the normalised cell number came out at 0.91 in experiment [10] (setting [21]) and 1.1 in experiment [10] (setting [22]). The activity remaining in experiment [11] was 117% (inactive). For the same molecule, the z-score in experiment [12] (setting [23]) is -0.488 (inactive) and -0.032 (inactive) and 1.25 (inactive); in experiment [12] (setting [24]), 0.597 and -0.334 and 1.01; in experiment [15], -0.92 (inactive) and -0.455 (inactive) and -0.075 (inactive). In experiment [13], the remaining NAD is 10 nM (inactive). Further, in experiment [14], the luciferase signal was 44 AU (inactive).
Turning to `COc1ccc2c(C(=O)c3ccc(Cl)cc3)c(C)n(CC(=O)O)c2c1`, the nuclear beta-catenin stimulation in [1] (at 10 µM) is -0.1% (inactive); in experiment [1] (stimulation, at 2 µM), -0.8%. Moreover, the insulin secretion stimulation in [2] was 1.05% (inactive). Further, the viability decrease in experiment [3] is 13.7% (inactive). Besides, in experiment [4], the tube area decrease was -18.1% (inactive). The GLP1 secretion stimulation in experiment [5] was -0.1% (inactive). Moreover, the inhibition of viability in experiment [6] is 8% (inactive). Besides, the results for the viability decrease (inhibition) in [7] and in experiment [8] were 22.3% (inactive) and -3.8% (inactive), respectively.
For the molecule `CCC1(C2=NCCN2)Cc2ccccc2O1` (stereo unspecified), in [16], the parasite load remaining is 40% (inactive). Also, the viability in [16] was 95.5%. Also, the nuclear beta-catenin stimulation in experiment [1] (at 10 µM) was 1.3% (inactive); in experiment [1] (stimulation, at 2 µM), -0.1%. Besides, in experiment [2], the insulin secretion stimulation was 3% (inactive). The viability decrease in experiment [3] is -18.3% (inactive). In addition, the tube area decrease in experiment [4] is 6.6% (inactive). For the same molecule, the GLP1 secretion stimulation in experiment [5] was 2.2% (inactive). The inhibition of viability in experiment [6] is 3.97% (inactive). Besides, the results for the viability decrease (inhibition) in [7] and in experiment [8] were 3% (inactive) and 0.7% (inactive), respectively. Besides, the inhibition in [9] was 2.64% (inactive). In experiment [10] (counts scaled to control wells, 1 = unselective), the red/green cell ratio (normalised) was 0.88 (inactive). Also, the values for the normalised cell number in [10] (setting [21]) and in [10] (setting [22]) were 1.21 and 1.07, respectively. For the same molecule, the activity remaining in [11] is 92.2% (inactive). In addition, the fold change in experiment [17] (stronger effect = lower value) is 0.923 (inactive) and 0.953 (inactive) and 0.905 (inactive); in [17] (setting [25]) it was 1.9 and 0.731 and 1.02. Besides, the cell count in [17] (setting [26]) was 9860 and 8980 and 10100; in [17] (setting [27]), 10700 and 9420 and 11200. Further, the z-score is -0.478 (inactive) in experiment [12] (setting [23]); -0.349 in experiment [12] (setting [24]); 0.21 (inactive) and 0.18 (inactive) and 0.695 (inactive) in experiment [15]. Further, the remaining NAD in [13] was 10 nM (inactive). Besides, the luciferase signal in experiment [14] is 140 AU (inactive).
In the case of `N[C@@H](Cc1ccc(N(CCCl)CCCl)cc1)C(=O)O`, the score in [18] is 1.14. The cytochrome c release ratio in experiment [19] was 0.77. For the same molecule, in [20], the inhibition of aggregation was 49.4%. Also, the parasite load remaining in experiment [16] was 85.5% (inactive) and 46.9% (inactive). The viability in experiment [16] is 102% and 79%. Also, the nuclear beta-catenin stimulation in experiment [1] (at 10 µM) was 5.3% (inactive); in experiment [1] (stimulation, at 2 µM), -1.1%. For the same molecule, the insulin secretion stimulation in experiment [2] is -2.1% (inactive). Moreover, the viability decrease in [3] was 57.9% (active). Also, in experiment [4], the tube area decrease was 89.6% (active). In experiment [5], the GLP1 secretion stimulation was 0.9% (inactive). The inhibition of viability in experiment [6] was 11.2% (inactive). In addition, the figures for the viability decrease (inhibition) in [7] and in experiment [8] were 8.5% (inactive) and 8.7% (inactive), respectively. Besides, the inhibition in experiment [9] was -5.9% (inactive). Besides, the red/green cell ratio (normalised) in experiment [10] was 0.83 (inactive). Besides, the values for the normalised cell number in experiment [10] (setting [21]) and in [10] (setting [22]) were 0.94 and 0.77, respectively. For the same molecule, in [11], the activity remaining was 104% (inactive). Also, the fold change in [17] (stronger effect = lower value) is 0.909 (inactive) and 0.963 (inactive); in experiment [17] (setting [25]), 1.01 and 1.57. Also, the cell count in [17] (setting [26]) is 3400 and 2500; in experiment [17] (setting [27]) it was 3740 and 2600. In addition, the figures for the z-score in experiment [12] (setting [23]), in experiment [12] (setting [24]) and in [15] were 0.0989 (inactive), -1.05 and -1.76 (inactive), respectively. Moreover, the remaining NAD in experiment [13] is 10 nM (inactive). The luciferase signal in experiment [14] was 40 AU (inactive).
